In all, about 360,000 compounds went through this assay and about 2,700 (0.75%) were called active. For the sample, actives were picked, then their nearest neighbours and some compounds at random. Values without a mark were called inactive. Cut-off read from the data, not from the text of the source: active = inhibition above about 4.5%; inactive = the rest.

The subject of this experiment is Methionine sulfoxide reductase A (Bos taurus). Kind of experiment: inhibition of methionine sulfoxide reductase A – biochemical, absorbance, bovine, HTS, primary screen (AID 651718).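 Note: 0% = vehicle wells with enzyme and 100% = reference inhibitor wells.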 Particulars: purified bovine MsrA, absorbance read-out; at 15.5 µM; active compounds read high.
In general, inhibition refers to the relative decrease from the control value, in per cent. For `CCOc1ccc(/C=C(/C#N)c2nnc(N3CCOCC3)n2-c2ccccc2)cc1OC`, the inhibition is 6.28% (active).
Turning to `NC(=O)c1ccc(-c2csnn2)cc1`, the inhibition is 1.41%.
Next, `Nc1ncnc2c1ncn2[C@@H]1O[C@H](C(=O)N[C@@H](CCc2ccccc2)C(=O)N2CCCN(Cc3cccs3)CC2)[C@@H](O)[C@H]1O`: -0.82%; `CN1C(=O)C2CC(O)C(SC3CC4C(=O)N(C)C(=O)C4CC3O)CC2C1=O` (stereo not drawn): -0.2%; `COc1cccc(CC(=O)N2CCN(C(=O)C(=O)c3cccc(C(F)(F)F)c3)CC2)c1`: -0.48%.
Turning to `COc1ccc(-c2ccc(OC(=O)NC3CCS(=O)(=O)C3)cc2)cc1` (stereo not drawn), the inhibition is -0.4%.
Turning to `CC(C)Oc1c(Br)cc(Br)cc1/C=N/NC(N)=S`, the inhibition is 6.79% (active).
With `COC(=O)c1ccc(OC(=O)c2cnccn2)cc1`, the inhibition was 0.63%.
In the case of `C=CCNC(=S)N/N=C/c1ccc(C)s1` it was 4.91% (active).
Next, `C=CCN=C1NC(c2ccccc2)C(C(=O)OC)=C(C)N1Cc1ccc(C(F)(F)F)cc1` (stereo not drawn): -1.03%.
In the case of `Cc1ccc(Cl)cc1-c1ccc(/C=N/n2cnnc2)o1` it was 4.94% (active); in that of `CCCCc1cc(=O)oc2cc(C)cc(OCc3nn[nH]n3)c12`, 2.46%; in that of `COCCNC(=S)N(C)[C@H]1C[C@H]2c3[nH]c4ccccc4c3CCN2C[C@H]1[C@H](C)O`, 0.16%.
Turning to `CC1CC(c2ccccc2)n2nc(NC(=O)c3cccs3)nc2N1` (stereo not drawn), the inhibition was -0.81%.
On to `Cc1c(C(=O)OC(C)C)sc(NC(=O)c2cccnc2)c1C#N`, for which the inhibition is 0.08%.
In the case of `Cc1cc(C)nc(S/C=C/C(=O)c2ccccc2)n1` it was 5.17% (active).
In the case of `CCCCC1S/C(=N/N=C/c2cccs2)NC1=O` (stereo not drawn) it was 0.75%; in that of `COC(=O)C1=C(C)N(Cc2ccc(C(F)(F)F)cc2)C(=NCc2ccccc2)NC1c1ccccc1C(F)(F)F` (stereo not drawn), 2.37%; in that of `CCc1ccc2c(c1)NC(=O)C2(C)Cc1ccc(OC(F)(F)F)cc1` (stereo not drawn), 1.57%.
In the case of `Cc1ccc2nc(CN(C)C(=O)[C@@H](Cc3ccccc3)NC(=O)[C@H]3O[C@@H](n4ccc(=O)[nH]c4=O)[C@H](O)[C@@H]3O)[nH]c2c1` it was 0.5%; in that of `CC(C)(C)OC(=O)N/N=C/c1ccc(C(=O)O)cc1`, 1.73%.
Consider `O=S1(=O)N=C(N(CCO)/N=C/c2ccccc2F)c2ccccc21`, for which the inhibition is 5.01% (active).
Next, `Cc1cc(C(C)(C)C)cc(S(=O)(=O)Nc2ccc(C(=O)O)cc2)c1C`: 1.5%; `COc1cc(/C=C/C(=O)OCC(=O)N2CCOCC2)ccc1OCC#N`: 2.74%.
In the case of `C/C(=N\OCC(=O)Nc1ccc(Br)cc1)c1cccs1`, the inhibition is 0%.
`C[C@H](O)[C@@H]1CN2CCc3ccc(-c4ccc5c(c4)OCO5)cc3[C@@H]2C[C@@H]1N(C)C(=O)C1CCCCC1`: the inhibition is -0.49%.
For `CC(C)OP(=O)(OC(C)C)C(Nc1ccccc1)c1cccc([N+](=O)[O-])c1` (stereo not drawn), the inhibition is 1.56%.
Take `CC1=C(N2CCN(c3ncccn3)CC2)CCC1=O`: the inhibition was 0%.
In the case of `CCOC(=O)/C(C#N)=C\c1c(C)cc(C)c(COC(C)=O)c1C`, the inhibition was 0.74%.
In the case of `CCOC(=O)c1c(C(C#N)C#N)cc(C)nc1C` it was 5.28% (active); in that of `COc1ccccc1Cc1c(-c2ccc(F)cc2)nc2ccc(C)cn12`, -0.14%; in that of `COCCCNC(=O)C[C@H]1C[C@@]2(C(=O)OC)C(=C[C@H](C(C)(C)C)O[C@@H]2C)N(Cc2ccc3c(c2)OCO3)C1=O`, -0.56%.
For `CSc1nc(N(C)NC(=O)c2cccc(C)c2)c2ccccc2n1`, the inhibition is 0.74%.
In the case of `Cc1ccccc1C(CC(=O)c1cccs1)C(C#N)C#N` (stereo not drawn) it was 5.15% (active); in that of `O=[N+]([O-])c1ccc(N=NNc2ccc([N+](=O)[O-])cc2)cc1`, 0.99%.
As to `CCOc1cc(/C=N/NC(=O)CN2CCCCC2)ccc1O`, the inhibition is 0.86%.
Next, `COC(=O)[C@]1(Cc2ccccc2)NC=C(C(=O)c2ccccc2)[C@@H]1c1cccc(OC)c1`: 1.03%; `CC1CCN(C(=O)c2ncn3c2C(=O)N[C@@H](C)C3)CC1`: 0.14%; `Cc1cc2c(=O)n(CC(=O)NCC(=O)Nc3ccc(C(C)C)cc3)cnc2s1`: -2.15%.
In the case of `CCN(CC)c1ccc(C(=O)N/N=C(\C)c2cccc(OC)c2)cc1` it was 1.78%; in that of `O=C(O)c1ccc(N/N=C/c2cn(-c3ccccc3)nc2-c2cccs2)cc1`, 8.7% (active).
Take `CC(C)=C1SC(N2CCN(c3ccc(C)c(Cl)c3)CC2)=NC1=O`: the inhibition was -1.4%.
Regarding `C[C@@H](CN1C2=NC[C@@H](Cc3ccccc3)N2C[C@H]1Cc1ccc(O)cc1)NC(=O)CCC1CCCCC1`, the inhibition was -0.6%.

The values above are taken from PubChem BioAssay AID651718 (The Scripps Research Institute Molecular Screening Center, 2012).
